# Laboratory results from the supplement of paper PMC8728848.
# The entries come from a sample that favours the strongest signals as a whole.
# B1: Epf (Streptococcus pyogenes) (protein)
# chain: GDHGPEFNGVMVVKAAEAEELPDDLMNFKGTWEVSADGSSGRFFSKGATDSYVFHLIPAKDVKKPGWREHNEVKDSYIKIDKQSIAARYKTSTTAPYSVAFKVNTKSLIKDHDYKITFEQGQIASGITVDYRIGSAFNKTTDDSFKISDESKYASNVKIEGEEQGFKQREQGDKTISFRTLKEGPMSLVLLSKVEKKPQGDLDVEFKNLKIIDVTNPSQLDKGVAYVGNKNVQLTLKSDDGRTNFEGDEISLFNSRGELLQTVTVTKDQQNPISITLSEDQAKSLKNKEKLKVSIKQKQSKKTSKDFFFEVGIDPKVEAKQKEKLLELDKVKKQIEDSINGDAWLPEKPVDLQGDHGLSAWSHPQFEK
# Experiments:
# Experiment in all cases: glycan array binding signal (z-score within array); higher = stronger binding
# Conditions in all cases: glycan notation: IUPAC condensed, linker removed
# [1] = target: GlcNAc(b1-3)Gal(b1-4)GlcNAc(b1-3)Gal(b1-4)GlcNAc(b1-3)Gal(b1-4)GlcNAc(b1-2)Man(a1-3)[GlcNAc(b1-3)Gal(b1-4)GlcNAc(b1-3)Gal(b1-4)GlcNAc(b1-3)Gal(b1-4)GlcNAc(b1-2)Man(a1-6)]Man(b1-4)GlcNAc(b1-4)[Fuc(a1-6)]GlcNAc
# How it was run: (§1)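 The binding signal is a Z-score computed within each array. Data were drawn from 3228 arrays in the Consortium for Functional Glycomics database, restricted to those with a known protein sequence. Scores were averaged over arrays of the same protein sequence at different concentrations or buffers, and over linkers, and negative values can be taken as non-binding.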
# [2] = target: GlcNAc(b1-3)Gal(b1-4)GlcNAc(b1-3)Gal(b1-4)GlcNAc(b1-3)Gal(b1-4)GlcNAc(b1-2)[GlcNAc(b1-3)Gal(b1-4)GlcNAc(b1-3)Gal(b1-4)GlcNAc(b1-3)Gal(b1-4)GlcNAc(b1-6)]Man(a1-6)[GlcNAc(b1-3)Gal(b1-4)GlcNAc(b1-3)Gal(b1-4)GlcNAc(b1-3)Gal(b1-4)GlcNAc(b1-2)Man(a1-3)]Man(b1-4)GlcNAc(b1-4)[Fuc(a1-6)]GlcNAc
# How it was run: as §1
# GlcNAc(b1-4)GlcNAc = target: GlcNAc(b1-4)GlcNAc
# How it was run: as §1
# [3] = target: GlcNAc(b1-4)[GlcNAc(b1-6)]GalNAc
# How it was run: as §1
# [4] = target: GlcNAc(b1-6)Gal(b1-4)GlcNAc
# How it was run: as §1
# [5] = target: Man(a1-2)Man(a1-2)Man(a1-6)[Man(a1-3)]Man
# How it was run: as §1
# [6] = target: Man(a1-3)[Man(a1-6)]Man(b1-4)GlcNAc(b1-4)GlcNAc
# How it was run: as §1
# Man(b1-4)GlcNAc = target: Man(b1-4)GlcNAc
# How it was run: as §1
# Neu5Ac(a2-3)Gal = target: Neu5Ac(a2-3)Gal
# How it was run: as §1
# [7] = target: Neu5Ac(a2-3)Gal(b1-3)GalNAc6S
# How it was run: as §1
# [8] = target: Neu5Ac(a2-3)Gal(b1-3)GlcNAc(b1-3)Gal(b1-4)GlcNAc
# How it was run: as §1
# [9] = target: Neu5Ac(a2-3)Gal(b1-4)GlcNAc(b1-2)Man(a1-3)[Neu5Ac(a2-6)Gal(b1-4)GlcNAc(b1-2)Man(a1-6)]Man(b1-4)GlcNAc(b1-4)GlcNAc
# How it was run: as §1
# [10] = target: Neu5Ac(a2-3)Gal(b1-4)GlcNAc(b1-3)Gal(b1-4)GlcNAc(b1-2)Man(a1-3)[Neu5Ac(a2-3)Gal(b1-4)GlcNAc(b1-3)Gal(b1-4)GlcNAc(b1-2)Man(a1-6)]Man(b1-4)GlcNAc(b1-4)GlcNAc
# How it was run: as §1
# [11] = target: Neu5Ac(a2-3)Gal(b1-4)[Fuc(a1-3)]GlcNAc(b1-2)Man
# How it was run: as §1
# Neu5Ac(a2-8)Neu5Ac = target: Neu5Ac(a2-8)Neu5Ac
# How it was run: as §1
# [12] = target: Neu5Ac(a2-8)Neu5Ac(a2-8)Neu5Ac
# How it was run: as §1
# [13] = target: Neu5Gc(a2-3)Gal(b1-4)GlcNAc
# How it was run: as §1
binder,measurement,setting,value
B1,glycan array binding signal (z-score),[1],2.18
same,glycan array binding signal (z-score),[2],2.85
same,glycan array binding signal (z-score),GlcNAc(b1-4)GlcNAc,-1.32
same,glycan array binding signal (z-score),[3],3.11
same,glycan array binding signal (z-score),[4],-0.433
same,glycan array binding signal (z-score),[5],1.01
same,glycan array binding signal (z-score),[6],0.659
same,glycan array binding signal (z-score),Man(b1-4)GlcNAc,-0.471
same,glycan array binding signal (z-score),Neu5Ac(a2-3)Gal,-0.169
same,glycan array binding signal (z-score),[7],1.65
same,glycan array binding signal (z-score),[8],-1.25
same,glycan array binding signal (z-score),[9],-0.643
same,glycan array binding signal (z-score),[10],1.33
same,glycan array binding signal (z-score),[11],-1.48
same,glycan array binding signal (z-score),Neu5Ac(a2-8)Neu5Ac,0.246
same,glycan array binding signal (z-score),[12],-0.377
same,glycan array binding signal (z-score),[13],0.422
